HTT-AS promoter – HTT-AS promoter activation; HEK293 HTT-AS promoter firefly luciferase reporter, 24 h; response scale: percent change from vehicle, -100% = no light; Potency, µM (doses to about 57.5 µM), hits mostly activators; 0.24% of 48,000 active; further: nearly all actives have a fitted effect of over 55% in size
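HEK293 cells carrying firefly luciferase reporters were seeded at 2,500 per well in Opti-MEM and cultured for 24 h. They were then treated with compounds at up to 57.5 uM final for 24 h at 37 degrees C before Dual-Glo luminescence readout.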
SKOV3 invasion – inhibitors of ovarian cancer cell adhesion and invasion in omental model. SKOV3ip1-GFP adhesion/invasion on 3D omental model, fluorescence. Potency, µM (titrated, usually from 45.8 µM), most hits filed as inhibitors. 0.1% of 46,000 active; further: nearly all actives have a fitted effect of over 65% in size
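qHTS, 4-pt dose (0.36-46 umol/L); SKOV3ip1-GFP, 1,200 cells/well, no FBS; primary omental fibroblast/mesothelial co-culture 48 h pre-grown; 2 h RT + 16 h 37 C; PBS wash, 4% PFA; GFP count 488/509 nm.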
HTT prom inh – inhibitors of huntingtin promoter activity; Potency, µM (titrated, usually from 57.5 µM), actives largely listed as inhibitors; 0.93% of 48,000 active; HEK293 HTT promoter firefly luciferase reporter, 24 h; further: nearly all actives have a fitted effect of over 50% in size
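Firefly luciferase readout (Dual-Glo, 10 min RT) after 24 h, 37 °C compound exposure (final up to 57.5 uM) of HEK293 reporter cells cultured 24 h beforehand; PTC124 at 50 uM final as control inhibitor; activity scaled vehicle 0%, zero RLU -100%.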
mTORC1 inh – inhibitors of mTORC1 signaling in Tsc2-/- p53-/- MEF cells. Tsc2-/- p53-/- MEF, phospho-rpS6 immunofluorescence/PI, 24 h. Potency, µM (highest dose often 38.3 µM), hits mostly inhibitors. 0.78% of 44,000 active. AID 493208; further: nearly all actives have a fitted effect of over 50% in size
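Cell-based qHTS: Tsc2-/- p53-/- MEF, 24 h cpd, 37 °C; fix/perm, anti-phospho-S6 Alexa-488 + PI; Acumen 488 nm scan; pS6/PI ratio, % positive cells; rapamycin 7.5 nM = inhibition ref; PI count = viability.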
PMP22 txn – modulates PMP22 transcription in S16 Schwann cells. Potency, µM (doses to about 57.5 µM), actives largely listed as inhibitors. 2% of 43,000 active. AID 1508649. S16 Pmp22-F2sN Schwann cells, FLuc/NLuc coincidence luminescence, 24 h; active means clear falling dose curves in both reporters; inconclusive means both reporters move, but less clearly or upward; inactive means either reporter flat; the % is the NLuc reporter signal
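Reporter cells (S16 Pmp22-F2sN, 500–1,000 per well) exposed to compounds for 24 h, 37C, 5% CO2; lysis with FLuc read after 10 min, then Stop&Glo and NLuc read after 10 min.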
S16 viability – toxic to S16 Pmp22-F2sN Schwann cells; 0.48% of 43,000 active; S16 Pmp22-F2sN Schwann cells viability, CellTiter-Glo, 24 h; AID 1508642; Potency, µM (titrated, usually from 57.5 µM), hits mostly cytotoxic; further: nearly all actives have a fitted effect of over 65% in size
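Viability was measured by CellTiter-Glo luminescence (15 min, room temperature). This followed 24 h at 37 °C of compound exposure (23 nL pin transfer) in S16 Pmp22-F2sN Schwann cells, 500-1,000 per well.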
NLuc saturating – NanoLuc enzyme inhibition artifact for PMP22 screen; shares compounds with PMP22 txn; Secreted NLuc enzyme (filtered S16 cell medium), Nano-Glo luminescence; Potency, µM (series often up to 57.5 µM), actives largely listed as inhibitors; 4% of 690 active; AID 1508638
NLuc Km counter – NanoLuc inhibition at Km substrate, PMP22 artifact check. Potency, µM (highest dose often 57.5 µM), actives largely listed as inhibitors. AID 1508639. 5% of 690 active. secreted NLuc enzyme, coelenterazine luminescence, Km conditions. shares compounds with PMP22 txn
FLuc ctr PMP22 – firefly luciferase enzyme inhibition artifact for PMP22 screen | shares compounds with PMP22 txn | purified P. pyralis FLuc, luminescence, 10 min | Potency, µM (highest dose often 57.5 µM), actives largely listed as inhibitors | 690 tested, under 10 active | AID 1508640
Target sequence (P08659 whole entry, looked up): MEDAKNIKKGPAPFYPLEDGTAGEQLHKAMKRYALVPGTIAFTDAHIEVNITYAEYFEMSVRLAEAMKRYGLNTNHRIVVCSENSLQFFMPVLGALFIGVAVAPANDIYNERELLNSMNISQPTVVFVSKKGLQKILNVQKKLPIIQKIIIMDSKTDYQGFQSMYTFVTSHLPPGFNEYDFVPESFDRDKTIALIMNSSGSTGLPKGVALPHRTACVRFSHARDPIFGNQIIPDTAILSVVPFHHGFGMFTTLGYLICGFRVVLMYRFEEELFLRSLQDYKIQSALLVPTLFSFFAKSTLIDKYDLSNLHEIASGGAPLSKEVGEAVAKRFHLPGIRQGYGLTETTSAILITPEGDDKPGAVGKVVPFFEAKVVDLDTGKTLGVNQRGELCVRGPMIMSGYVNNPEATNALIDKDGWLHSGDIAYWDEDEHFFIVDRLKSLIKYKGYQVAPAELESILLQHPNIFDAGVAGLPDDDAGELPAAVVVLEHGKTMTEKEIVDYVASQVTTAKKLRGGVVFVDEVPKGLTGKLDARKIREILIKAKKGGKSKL
S16 viab conf – confirmation of cytotoxicity in S16 Pmp22-F2sN Schwann cells (luciferase reporters placed in the Pmp22 gene). shares compounds with PMP22 txn. S16 Schwann cells viability, CellTiter-Glo ATP luminescence, 24 h. Potency, µM (highest dose often 57.5 µM), hits mostly cytotoxic. 7% of 690 active. AID 1508641
PMP22 txn conf – confirmation of modulators of PMP22 gene transcription in S16 cells | shares compounds with PMP22 txn | S16 Schwann cells Pmp22-F2sN, dual luciferase, 24 h | Potency, µM (titrated, usually from 57.5 µM), usual class: inhibitors | 22% of 690 active | AID 1508646; active means clear falling dose curves in both reporters; inconclusive means both reporters move, but less clearly or upward; inactive means either reporter flat; the % is the FLuc reporter signal
PMP22 HiBiT cnf – confirmation of modulators of rat PMP22 protein expression; AID 1508647; S16 Schwann cells Pmp22-HiBiT, luminescence, 48 h; shares compounds with PMP22 txn; Potency, µM (titrated, usually from 27.9 µM), usual class: inhibitors; 95 tested, under 10 active
Target sequence (P25094 whole entry, looked up): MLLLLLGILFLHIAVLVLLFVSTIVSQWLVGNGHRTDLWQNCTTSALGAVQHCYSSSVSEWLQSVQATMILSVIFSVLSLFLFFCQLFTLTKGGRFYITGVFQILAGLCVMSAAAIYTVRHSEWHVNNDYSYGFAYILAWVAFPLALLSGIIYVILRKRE
Numbers stand for hits; i = inactive; ? = inconclusive; nt = no result given; [ ] = remark or other dose. Compounds with a hit are over-represented: about 3.6% of the library has one in this group of screens. Unless noted, the call rests on the fitted dose curve; in most records, active means well fitted curve in the direction sought with a large enough effect; inconclusive means small, poorly fitted or top-dose-only effect, or another doubt; inactive means no such curve, though single readings can be large; an effect the other way counts as inactive or inconclusive.

SMILES	HTT-AS promoter	SKOV3 invasion	HTT prom inh	mTORC1 inh	PMP22 txn	S16 viability	NLuc saturating	NLuc Km counter	FLuc ctr PMP22	S16 viab conf	PMP22 txn conf	others
O=C(CSc1nc2c([nH]c3ccccc32)c(=O)n1-c1cccc(Cl)c1)c1ccccc1	i	i	i	i	14µM	i	i	i	i	i	12µM	PMP22 HiBiT cnf=?
c1ccc2c(Oc3nc(Nc4ccc(N5CCOCC5)cc4)c4ncn(C5CCCCC5)c4n3)cccc2c1	i	i	i	nt	nt	nt	nt	nt	nt	nt	nt
Cc1cccc(NC(=O)C2CCCN(c3nnc(-n4c(C)ccc4C)s3)C2)c1C (configuration not stated)	i	i	i	i	16µM	i	?	i	i	i	?
Cc1ccc(C)n1-c1nnc(N2CCCC(C(=O)Nc3ccccc3Br)C2)s1 (configuration not stated)	i	i	i	i	17µM	i	i	?	i	i	i
CCOC(=O)c1ccc(N2C(=O)c3n[nH]c(-c4cccs4)c3C2c2ccc(O)c(OC)c2)cc1 (configuration not stated)	i	i	?	?	16µM	?	?	?	i	i	?
COc1ccc(Nc2c3c(nc4ccc(NC(=O)c5cc(Cl)ccc5OC)cc24)CCCC3)cc1OC	i	?	?	i	4.7µM	?	i	i	i	14µM	9.7µM
CN(C)CC=CC(=O)Nc1cc2c(Nc3ccc(F)c(Cl)c3)ncnc2cc1O[C@H]1CCOC1	i	i	?	nt	nt	nt	nt	nt	nt	nt	nt
CCOC(=O)c1c(C)n(-c2ccccc2)c2ccc(OC(=O)c3cccc(Cl)c3)cc12	i	i	i	i	i	?	nt	nt	nt	nt	nt
COc1nnc(-c2ccc(N3CCCCC3)c(NC(=O)c3ccc(C)cc3)c2)c2ccccc12	i	i	i	i	i	i	nt	nt	nt	nt	nt
Cc1noc(/C=C/c2ccco2)c1S(=O)(=O)N1CCC(C(=O)Nc2ccc(F)c(Cl)c2)CC1	i	i	32µM	i	12µM	?	i	i	i	i	i
O=C(NCCSc1c[nH]c2ccccc12)c1ccccc1Cl	i	i	i	i	?	?	?	?	i	i	i
CCc1ccc(NC(=O)Cn2nnc(C(=O)Nc3cc(C)ccc3OC)c2N)cc1	i	i	i	i	?	i	nt	nt	nt	nt	nt
CCc1ccc(NC(=O)CSC2=Nc3ccccc3C3=NC(CCC(=O)NCc4ccccc4)C(=O)N23)cc1 (configuration not stated)	i	i	?	i	i	i	nt	nt	nt	nt	nt
Nc1nc(Cl)nc2c1ncn2[C@@H]1O[C@H](CO)[C@@H](O)[C@H]1F	i	i	?	nt	nt	nt	nt	nt	nt	nt	nt
COc1ccc(-c2cc(C(F)(F)F)nc(S(C)(=O)=O)n2)cc1	i	?	?	15µM	20µM	?	i	14µM	i	?	16µM	PMP22 HiBiT cnf=i
COc1cccc(-n2c(SCC(=O)Nc3c(C)cc(C)cc3C)nc3c([nH]c4ccccc43)c2=O)c1	i	i	?	?	12µM	i	i	i	i	i	?
Cc1ccccc1CNC(=O)C1CCCN(c2nnc(-n3c(C)ccc3C)s2)C1 (configuration not stated)	i	i	i	i	16µM	?	i	?	i	i	i
COc1cccc2cc(-c3nc(C4CCC(C(=O)O)CC4)n4ncnc(N)c34)[nH]c12 (configuration not stated)	i	i	?	nt	nt	nt	nt	nt	nt	nt	nt
Cc1c(Cn2c(C)nc3c(C(=O)O)cc(N4CCOCC4)cc32)cccc1C(F)(F)F	i	i	i	nt	nt	nt	nt	nt	nt	nt	nt
CC(=O)N1c2c(cc(Br)cc2S(=O)(=O)Nc2ccc(OC(F)(F)F)cc2)CC1C (configuration not stated)	i	i	25µM	?	16µM	i	22µM	1.5µM	i	i	i
COc1cccc(Cn2c(CNC(=O)c3cc([N+](=O)[O-])ccc3Cl)nc3cccnc32)c1	i	i	i	i	13µM	i	i	i	i	i	i
COc1ccc(CNS(=O)(=O)c2cc(Br)cc3c2N(C(C)=O)C(C)C3)cc1 (configuration not stated)	i	i	i	i	i	i	nt	nt	nt	nt	nt
CC(C)n1cnc2c(NCCc3ccc(O)cc3)nc(-c3csc4ccccc34)nc21	i	i	?	nt	nt	nt	nt	nt	nt	nt	nt
CN(C1CCCCC1)S(=O)(=O)c1ccc2c(c1)c(=O)c(C(=O)NCc1ccc(Cl)cc1)cn2C	i[11.5 µM]	i	i	i	?	i	i	i	i	i	i
CCOC(=O)c1sc2ccccc2c1S(=O)(=O)N1CCN(c2cccc(OC)c2)CC1	i	?	i	?	6.3µM	?	i	i	i	i	i
CCc1c(C)sc2c1CCN(Cc1ccc(C#N)cc1)C2c1ccccc1 (configuration not stated)	i	i	i	i	?	?	nt	nt	nt	nt	nt
CCCCC(CC)CNC(=O)c1ccc2c(=O)n(Cc3ccc(OC)cc3)c(=O)[nH]c2c1 (configuration not stated)	i	i	i	i	12µM	i	i	i	i	i	?
Nc1nc(F)nc2c1ncn2[C@@H]1O[C@H](COP(=O)(O)O)[C@@H](O)[C@H]1O	i	i	i	nt	nt	nt	nt	nt	nt	nt	nt

Screens: PubChem, National Center for Advancing Translational Sciences (NCATS)
